Source: PubChem BioAssay
Compounds with a hit are over-represented: about 4.5% of the library has one in this group of screens.
PfHsp40 yeast: restores yeast growth despite PfHsp40 toxicity | 340,000 compounds, 0.68% hits | S. cerevisiae expressing PfHsp40, growth rescue, ATP luminescence | growth rescue, % at 12.5 µM; in the data active means growth rescue above about 28%, passing the limit was not always enough;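 further: yeast W303a lacking pdr1 and pdr3 grown in galactose medium; growth measured after three days at 30 °C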
GDH-TPI counter: counter-screen for M. tuberculosis FBA inhibitors: GDH-TPI coupled enzymes. GDH-TPI coupled enzyme counterscreen, NADH absorbance. inhibition, % at 4.8 µM. 360,000 compounds, 1.2% hits. AID 588335; in the data active means inhibition above about 30%;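 further: 0% = DMSO wells and 100% = wells lacking the enzyme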
BJeLR viability: BJeLR cell viability loss | inhibition, % (no concentration beside the values) | BJeLR (HRASV12) viability, CellTiter-Glo ATP luminescence, 48 h | 300,000 compounds, 0.17% hits; in the data active means inhibition above about 50%
FBA Mtb inh: Mtb fructose-bisphosphate aldolase inhibition; P9WQA3; purified M. tuberculosis FBA, fluorescence read-out; inhibition, % at 1 µM; 360,000 compounds, 2.3% hits; in the data active means inhibition above about 27%;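 further: 0% = vehicle and 100% = reference inhibitor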
PrPC surface inh: cell surface PrPC inhibition, primary TR-FRET screen; P04156; TR-FRET read-out; inhibition, % at 13.8 µM; 370,000 compounds, 0.43% hits; in the data active means inhibition above about 24%; further: 0% = median of the test wells and 100% = reference compound wells
PrP UTR inh: inhibition of PrP 5' UTR reporter expression; cell-based PrP 5' UTR mRNA reporter, plate reader; inhibition, % (no concentration beside the values); 340,000 compounds, 0.35% hits; AID 488862; in the data active means inhibition above about 52%; further: 0 = median of the neutral control wells
PrPC confirm: confirmation of inhibitors of cell surface human prion protein; inhibition, % at 13.8 µM; cell surface PrPC level, TR-FRET; shares compounds with PrPC surface inh; 1,500 compounds, 65% hits; in the data active means inhibition above about 25%
LD9 cytotox: kills or reduces viability of LD9 cells in PrPc counter-screen | shares compounds with PrPC surface inh | LD9 cells cytotoxicity, luminescence viability | inhibition, % at 13.8 µM | 1,500 compounds, 29% hits; in the data active means inhibition above about 9.5%
Active calls of the source: *; / = no result shown.

SMILES | PfHsp40 yeast | GDH-TPI counter | BJeLR viability | FBA Mtb inh | PrPC surface inh | PrP UTR inh | PrPC confirm | LD9 cytotox
CCOc1ccc(N(CC(=O)Nc2cccc(C)c2C)S(=O)(=O)c2c(C)[nH]c(=O)[nH]c2=O)cc1 | -1.0 | 1.4 | -15.7 | 0.5 | -1.8 | -10.9 | / | /
CC(=O)N1c2ccc(S(=O)(=O)N3CCCC(C(=O)Nc4ccc(F)cc4)C3)cc2CC1C (stereo not given) | -0.4 | 5.2 | 13.6 | 4.5 | 34.8* | -2.4 | 38.9* | 15.5*
COc1cc(NC(=O)C2CCCN(S(=O)(=O)c3ccc4c(c3)CCCN4C(C)=O)C2)cc(OC)c1 (stereo not given) | -1.9 | 9.2 | -3.3 | -2.0 | 41.0* | 1.3 | 28.2* | -0.6
Cc1cccc(C)c1NC(=O)C(c1ccccc1OC(F)(F)F)N1CCN(C)CC1 (stereo not given) | / | / | / | / | -2.2 | / | / | /
Cc1ccc(C)c(NC(=O)c2ccc(CS(=O)(=O)Cc3ccccc3C)o2)c1 | / | / | / | / | -1.2 | / | / | /
CC(=O)Nc1ccc(S(=O)(=O)NCc2ccc3[nH]c(C)cc3c2)cc1 | -0.5 | 1.9 | -3.7 | -3.4 | 5.1 | -5.8 | / | /
COC(=O)C1=C(C(=O)OC)[C@@]2([C@@H](Cc3ccc(C)cc3)Nc3ccccc3)C=C[C@@H]1O2 | / | / | / | / | 66.9* | / | 14.3 | 98.4*
Cn1c(=O)cc(OCCCC(=O)Nc2cc(-c3cn[nH]c3)ccn2)c2ccccc21 | / | / | / | / | 35.2* | / | 41.3* | 24.3*
Cn1c2ccccc2c(=O)c2ccc(C#Cc3ccc(N)cc3)cc21 | 0.9 | 27.5 | -9.0 | 11.7 | 28.8* | -18.4 | 52.7* | 19.0*
CCOc1ccc(-c2cc(C(=O)NCCCn3ccnc3)c3cc(Br)ccc3n2)cc1 | -0.4 | 8.6 | 1.7 | 6.0 | 25.4* | -12.4 | 82.3* | -0.4
NC(=O)CSc1nc2sc3c(c2c2ncnn12)CCCC3 | -0.8 | 6.2 | -13.5 | 4.0 | 47.2* | -14.4 | 47.4* | -4.2
Cc1c(C)n(Cc2ccc(-c3ccccc3C(=O)O)cc2)c2ccc(C(=O)N[C@@H](C)c3ccc([N+](=O)[O-])cc3)cc12 | / | / | / | / | -10.1 | / | / | /
Cc1c(C(=O)Nc2nnc(C3CC3)s2)oc2ccccc12 | -0.7 | 6.0 | / | 2.3 | -1.5 | -54.2 | / | /
O=C(N/N=C/c1ccc(O)cc1O)/C(=C/c1ccccc1)CCO | -0.5 | 41.1* | -12.3 | 0.5 | 30.3* | -22.3 | 32.5* | 17.4*
CC(c1ccccc1)N1CCn2c(nc3cc(NS(C)(=O)=O)ccc32)C1 (stereo not given) | -1.5 | -1.3 | -13.0 | 6.1 | 2.1 | -14.5 | / | /
CCCCCc1c(CC)ncn1CCc1ccccc1OC | / | / | / | / | 28.9* | / | 19.4 | 22.1*
CN=C(Nc1cccc(Cl)c1)SC1CC(=O)N(c2ccc(OC)cc2)C1=O (stereo not given) | 7.7 | 0.0 | -0.8 | 0.1 | 29.5* | -18.9 | 1.6 | -2.2
O=C(NC(=S)NCc1ccco1)c1cccc(Cl)c1 | -0.5 | -2.4 | 0.0 | -0.8 | 7.7 | -1.6 | / | /
CNC(=O)COc1ccccc1C(=O)Nc1ccc2c(c1)oc1ccccc12 | 0.4 | 13.5 | 8.8 | 8.2 | 31.1* | -17.4 | 31.7* | -2.5
Fc1ccc(NC(=S)Nc2nccs2)cc1 | -0.2 | 3.8 | 6.9 | -2.4 | 31.7* | -53.9 | 19.9 | 5.0
O=C(O)CSc1ncnc2sc3c(c12)CCCC3 | -2.3 | -3.1 | -2.8 | 7.9 | 29.6* | -25.3 | 53.3* | -9.6
C#CCN1CC(N(C)CCOC(=O)c2cccs2)CS1(=O)=O (stereo not given) | / | / | / | / | 8.1 | / | / | /
Cc1c([N+](=O)[O-])c(C/C=N/O)nn1C | -0.5 | 20.0 | -11.0 | 0.6 | 33.0* | -8.4 | 6.9 | -2.7
CC(C)c1ccc(NC(=O)C2CCCN(S(=O)(=O)c3ccc4c(c3)C(C)(C)C(=O)N4C)C2)cc1 (stereo not given) | -0.7 | -10.1 | 10.5 | 0.3 | 78.8* | -3.5 | 72.7* | -1.8
Oc1ccc2ccc3[nH]cnc3c2c1 | -1.3 | 0.3 | 0.5 | 0.2 | 32.5* | -14.9 | 6.4 | -7.3
SMILES | PfHsp40 yeast | GDH-TPI counter | BJeLR viability | FBA Mtb inh | PrPC surface inh | PrP UTR inh | PrPC confirm | LD9 cytotox
CC(=NNC(=S)Nc1ccccc1)c1ccccn1 | / | 13.8 | / | -0.2 | 23.9 | / | / | /
CCCCOc1ccc(Br)cc1CSC(=N)N | 1.1 | 3.5 | 7.7 | -0.7 | 24.7* | -16.5 | 4.3 | 20.9*
CCn1c(=O)n2n(c1=O)[C@H]1C[N+](Cc3ccc4c(c3)OCO4)=C(N)NC1=C(C)C2 | / | / | / | / | -1.5 | / | / | /
Cc1nc2ccccn2c1C(=O)NCCCN1CCOCC1 | 0.4 | 6.3 | -2.4 | 2.5 | -0.6 | -1.7 | / | /
CC(=O)c1nnn(-c2ccc([N+](=O)[O-])cc2C)c1C | -0.7 | 6.1 | -10.9 | 2.2 | -6.0 | -4.5 | / | /
Cc1cc(NC(=O)CSc2nc(C(C)C)nc3ccccc23)no1 | 1.2 | 10.8 | -3.9 | 0.2 | 117.9* | -19.1 | 123.8* | -13.6
CCO[C@H]1OC(C(=O)NCc2nc3ccccc3[nH]2)=C[C@@H](C)[C@@H]1CCCO | 0.0 | -1.3 | 6.1 | 3.0 | -4.3 | -11.9 | / | /
CCOC(=O)N1CCN(S(=O)(=O)c2ccc(C(=O)NNc3nc4c(C)cc(C)cc4s3)cc2)CC1 | / | 2.4 | -3.4 | 0.2 | 25.4* | / | 24.9* | 3.8
COc1c(OC)c(O)c2c(=O)c(O)c(-c3ccccc3)oc2c1OC | -0.4 | 10.8 | 4.0 | -1.9 | -9.8 | -15.8 | / | /
Cc1cc2cc(CNS(=O)(=O)c3ccc4ccccc4c3)ccc2n1C | -0.7 | 13.5 | 3.5 | 1.0 | 43.2* | -5.6 | 37.0* | 3.3
COc1ccc(NC(=O)c2c3c(nc4ccccc24)CCC3)cc1S(=O)(=O)N1CCOCC1 | -1.9 | 6.2 | -16.2 | -2.8 | 2.9 | -11.0 | / | /
CC1CCCN(Cc2cnc(Cl)s2)C1 (stereo not given) | 1.0 | 6.0 | 5.7 | -1.2 | 2.2 | -19.2 | / | /
O=C(CSc1cnc2ccccc2n1)NC1CCCC1 | -0.8 | 14.6 | -4.0 | 3.4 | 33.1* | -13.1 | 39.7* | -1.0
CSc1ccc(OCC(=O)Nc2ccc(N3CCOCC3)c(Cl)c2)cc1 | -1.5 | -1.4 | 4.1 | -0.1 | 1.2 | -3.5 | / | /
COc1ccc(CN2C(=O)CCCC2(C)c2nnnn2-c2c(C)cccc2C)cc1OC (stereo not given) | / | / | / | / | 3.1 | / | / | /
CCCCC(=O)NC(c1ccccc1Cl)c1ccc2cccnc2c1O (stereo not given) | -1.1 | -4.4 | 6.2 | -5.7 | 38.6* | 1.8 | 31.6* | 30.2*
